Growth data for 14 molecules are collected here from PubChem BioAssay (NCI).

The panel holds about 83,000 compounds, 20% with a hit somewhere; the sample as a whole holds those more often.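 Testing used 96-well plates and a 48-hour single-concentration exposure. Example: -40 means 40% of the starting cells died.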 Unmarked numbers belong to inactive results. Active and inactive are the calls of the source. Rule for the calls: active = growth percent below 10; inactive = the rest.

Assay in all cases: NCI-60 one-dose screen, 48 h (100 = growth as untreated, 0 = no growth, -100 = all killed)
What all share (conditions): 10 µM unless noted

For experiment [1], the system named is EKVX NSCLC.
Experiment [2] relates to SN12C renal.
Experiment [3] has as its system UO-31 renal.
In experiment [4] the test system is TK-10 renal.
Experiment [5] deals with ACHN renal.
The subject of experiment [6] is CAKI-1 renal.
The subject of experiment [7] is A498 renal.
Experiment [8] has as its system CCRF-CEM leukemia.
For experiment [9], the system named is MOLT-4 leukemia.
The subject of experiment [10] is SR leukemia.

On to `C/C(=N/N=C(N)N)c1ccc(N)cc1`, for which the growth is 119% in experiment [1]; 95.9% in experiment [2]; 69.8% in [3]; 104% in [4]; 102% in [5]; 38% in experiment [6]. The growth is 103% in [7], 124% in experiment [8], 109% in experiment [9] and 49.3% in [10].

Take `CCCC[N+](CCCC)=c1ccc2nc3c(C)cc(N(CC)CC)cc3sc-2c1`: the growth in experiment [1] is 4.13% (active); in experiment [2] it was -3.26% (active); in [3] it was 0.703% (active); in experiment [4] it was 3.75% (active); in experiment [5] it was -34.1% (active); in [6] it was -2.5% (active). Moreover, the growth in experiment [7] is -5.54% (active); in experiment [8] it was -15.7% (active); in [9] it was -20.1% (active); in experiment [10], -18.2% (active).

Consider `Cc1ccccc1-c1cc(Cc2ccccc2O)c(=O)[nH]n1`, for which the growth was 67% in experiment [1]; 97.4% in experiment [2]; 71.1% in experiment [3]; 130% in experiment [4]; 94.9% in experiment [5]; 88.8% in experiment [6]. Besides, the growth in experiment [7] was 110%; in experiment [8], -49.5% (active); in [9], 86.7%; in [10], 92.5%.

On to `CCN(CC)CCOc1ccc(C2=C(c3ccccc3)CCc3cc(OC)ccc32)cc1`, for which the growth in experiment [1] is 54.4%; in [2] it was 52.3%; in experiment [3] it was -76.7% (active); in experiment [4], -21.1% (active); in [5] it was 50.5%; in [6], -26.1% (active). Also, the growth in [7] was -4.36% (active); in [8], -37.8% (active); in experiment [9], -49.7% (active); in experiment [10], -42.1% (active).

For the molecule `CCCc1cccc(CCC)c1O`, the growth in experiment [1] was 98.9%; in experiment [2] it was 107%; in experiment [3] it was 98%; in experiment [4] it was 116%; in [5], 115%; in experiment [6], 93.8%. Further, the growth was 95.5% in experiment [7], 111% in experiment [8], 105% in experiment [9] and 116% in experiment [10].

For `COc1cc(/C=C2\COc3ccc(O)cc3C2=O)cc(OC)c1`, the growth in [1] was 94.8%; in experiment [2] it was 21.7%; in experiment [3], 63.1%; in experiment [4], 93.6%; in [5], 48.9%; in experiment [6], 68.4%. Also, the growth in experiment [7] was 101%; in experiment [8] it was -0.953% (active); in experiment [9] it was 31.3%; in experiment [10] it was 3.36% (active).

`C=C1CC[C@@H]2[C@](C)(COC(C)=O)[C@H](OC(C)=O)CC[C@@]2(C)[C@@H]1CC(Nc1ccc(S(=O)(=O)Nc2cc(C)on2)cc1)C1=CCOC1=O` (stereo not given in full): the growth in experiment [1] was 81.9%; in experiment [2] it was 31.8%; in experiment [3], 56.9%; in experiment [4] it was 58.4%; in [5], 19.5%; in [6], 44%. In addition, the growth in [7] was 98.6%; in experiment [8], -19.1% (active); in [9] it was -7.86% (active); in [10] it was 1.4% (active).

For the molecule `O=C1NCC(Nc2ccc(Br)cc2Cl)C(=O)N1` (stereo not given), the growth is 90.7% in experiment [1]; 102% in experiment [2]; 67.7% in experiment [3]; 110% in experiment [4]; 96.2% in [5]; 91.8% in experiment [6]. For the same molecule, the growth in experiment [7] is 117%; in experiment [8], 116%; in experiment [9] it was 109%; in experiment [10], 101%.

For the molecule `COc1cc(OC)c2sc(-c3ccc(-n4cncc4-c4ccc(N)cc4)cc3)nc2c1`, the growth was 70.3% in [1]; 76.1% in experiment [2]; 49.2% in experiment [3]; 70% in experiment [4]; 79.7% in experiment [5]; 76.4% in experiment [6]. The growth in [7] was -3.9% (active); in experiment [8] it was 60.5%; in experiment [9], 46.9%; in experiment [10], 68.3%.

For the molecule `COc1ccc2c(c1)[nH]c(=O)c1c3cc(OC)c(OC)cc3cn21`, the growth is 36.9% in experiment [1]; 35.6% in experiment [2]; 35.1% in experiment [3]; 27.1% in experiment [4]; 24.7% in experiment [5]; -9.25% (active) in [6]. For the same molecule, the growth is 34.4% in experiment [7], -83.5% (active) in experiment [8], 7.2% (active) in experiment [9] and 64.9% in [10].

As for `CC(C)C/C(=N\NC(=O)c1ccncc1)c1cc(Cl)ccc1O`, the growth in experiment [1] is 25.7%; in [2], 26.3%; in experiment [3] it was 10.9%; in [4], 15.4%; in experiment [5], 13.3%; in experiment [6] it was 3.32% (active). Besides, the growth is 49.5% in experiment [7], 7.99% (active) in [8], 3.56% (active) in experiment [9] and 6.34% (active) in experiment [10].

On to `Cc1cc(NC(=O)c2ccc(N)cc2)ccc1N=Nc1ccc2c(O)c(N=Nc3ccc(Cl)c(S(=O)(=O)O)c3)c(S(=O)(=O)O)cc2c1`, for which the growth in experiment [1] was 106%; in experiment [2] it was 102%; in [3], 79.5%; in experiment [4], 73%; in experiment [5], 71.5%; in experiment [6], 87.1%. In addition, the growth was 88.9% in [7], 55.7% in [8], 99.3% in [9] and 66.5% in experiment [10].

For `O=C(Nc1ccc(Cl)cc1)Nc1ccc(Nc2nncc3ccccc23)cc1`, the growth in experiment [1] is 20.6%; in experiment [2], 26.4%; in [3] it was 19%; in experiment [4], 32%; in experiment [5], 22.4%; in experiment [6], 20.6%. The growth in experiment [7] is 24.5%; in experiment [8], 13.1%; in experiment [9] it was -1.61% (active); in experiment [10], 17.5%.

As to `Cc1ccc(NC(=O)Nc2ccc(-c3cccnc3)cc2N2CCC(CO)CC2)cc1`, the growth in experiment [1] was 55.5%; in experiment [2], 41%; in experiment [3], 81.2%; in [4] it was 16.5%; in experiment [5], 81.2%; in experiment [6], 42.2%. Besides, the growth in [7] was -36.2% (active); in experiment [8] it was 34.7%; in [9], 17.6%; in experiment [10] it was 17.1%.
